# Source: PubChem BioAssay
# Only some compounds are listed: those with a hit (about 8.9% of all), similar ones and a draw of the others.
# ALDH1A1 inh: ALDH1A1 (human) enzyme inhibition | P00352 | Purified ALDH1A1, NADH fluorescence, propionaldehyde substrate | Potency, µM (series often up to 75.3 µM), for the others: top-dose activity, negative = inhibition, actives largely listed as inhibitors | 7.3% of 220,000 active | AID 1030; active means well fitted inhibition curve with a large enough effect, not every such curve was filed as active; inconclusive means small, poorly fitted or top-dose-only effect, or another doubt; inactive means no such curve, though single readings can be large or run the other way;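 further: potency means the concentration at half of the fitted maximal effect; plate controls were no enzyme wells and a reference inhibitor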
# 12-hLO inh: blocks human 12-lipoxygenase activity; Potency, µM (series often up to 57.1 µM), without a hit: at the highest dose activity change, negative = inhibition, usual class: inhibitors; P18054; purified 12-hLO, xylenol orange hydroperoxide absorbance; 0.12% of 150,000 active; further: potency means the concentration at half of the fitted maximal effect; nearly all actives have a fitted effect of over 55% in size
#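 Hydroperoxide output read as Fe(III)-xylenol orange absorbance, 573-to-405 nm ratio, after 30 min reaction with 40 uM arachidonic acid. Enzyme: 150 nM purified human 12hLO, 15 min compound preincubation; 25 mM Hepes pH 7.0, room temperature.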
# NPSR antag: antagonists of human neuropeptide S receptor cAMP signaling; Q6W5P4; CHO-NPSR cells, cAMP TR-FRET, antagonist mode; Potency, µM (doses to about 38.3 µM), inactives show top-dose activity change, negative = inhibition, actives largely listed as inhibitors; 1% of 220,000 active; further: potency means the concentration at half of the fitted maximal effect; nearly all actives have a fitted effect of over 50% in size
# IMPase inh: membrane-permeable compound that blocks inositol monophosphatase. inhibition (IP1 accumulation), % at 46.1 µM. CHO-M1 cells, IP1 accumulation, HTRF TR-FRET ratio. AID 901. 120,000 tested, under 10 active; active means well fitted curve in the direction sought with a large enough effect in the signal ratio, not every such curve was filed as active; inconclusive means small, poorly fitted or top-dose-only effect, or a change in a side signal; inactive means no such curve, though single readings can be large or run the other way; the % refers to the signal ratio;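 further: cells stimulated with carbachol in lithium chloride buffer; plate controls were DMSO basal wells for no effect and reference inhibitor wells for full effect; higher means more IMPase inhibition seen as more IP1 and lower FRET ratio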
# Target sequence (P97697 whole entry, looked up): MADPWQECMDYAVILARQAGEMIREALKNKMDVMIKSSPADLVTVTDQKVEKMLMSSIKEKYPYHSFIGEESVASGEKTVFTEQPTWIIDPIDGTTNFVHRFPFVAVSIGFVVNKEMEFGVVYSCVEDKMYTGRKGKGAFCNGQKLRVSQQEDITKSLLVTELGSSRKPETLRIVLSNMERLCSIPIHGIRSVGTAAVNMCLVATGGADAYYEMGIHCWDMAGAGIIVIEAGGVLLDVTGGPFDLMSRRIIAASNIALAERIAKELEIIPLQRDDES
#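 Seeded CHO-M1 cells were dosed with compound at up to 46 uM, stimulated with carbachol for 30 min, then lysed in IP-One detection reagents. Higher IP1 lowers the TR-FRET signal.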
# HPGD inh: HPGD (human) dehydrogenase inhibition; P15428; purified HPGD, NADH fluorescence kinetic, PGE2 substrate; Potency, µM, for inactives: at the highest dose activity change, negative = inhibition, most hits filed as inhibitors; 4.3% of 150,000 active; active means well fitted inhibition curve with a large enough effect, not every such curve was filed as active; inconclusive means small, poorly fitted or top-dose-only effect, or another doubt; inactive means no such curve, though single readings can be large or run the other way; further: potency means the concentration at half of the fitted maximal effect
# Target sequence (P15428 whole entry, looked up): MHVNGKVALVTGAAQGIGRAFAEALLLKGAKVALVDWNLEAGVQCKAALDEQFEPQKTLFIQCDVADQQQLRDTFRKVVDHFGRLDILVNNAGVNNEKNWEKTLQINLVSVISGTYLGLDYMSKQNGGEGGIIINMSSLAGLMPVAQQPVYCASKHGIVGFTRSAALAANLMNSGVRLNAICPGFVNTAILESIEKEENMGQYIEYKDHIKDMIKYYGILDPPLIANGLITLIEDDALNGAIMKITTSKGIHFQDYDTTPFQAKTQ
#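 20 nM HPGD preincubated 15 min at room temperature with compound in 50 mM Tris-HCl pH 8, 0.01% Tween 20. Started with 1 mM NAD+ and 30 uM prostaglandin E2; NADH fluorescence (360/450 nm) read 5 times over 30-s intervals, last minus first.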
# IMPase Li inh: IMPase inhibition in cells with lithium potentiation; CHO-M1 cells, IP1 TR-FRET (IP-One), carbachol + lithium; Potency, µM (highest dose often 59.4 µM), inactives show at the top dose activity, negative = IMPase inhibition, usual class: inhibitors; 0.35% of 210,000 active; AID 1457;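 further: IP1 builds up when IMPase is blocked and the TR-FRET signal falls; potency means the concentration at half of the fitted maximal effect; plate controls were basal vehicle for no effect and high inhibitor control for full effect; nearly all actives have a fitted effect of over 50% in size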
#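 Test compounds were applied to CHO-M1 cells previously cultured for 16–30 h at 2000 per well. A small lithium amount accompanied them; after 30 min at 37C, IP1 was quantified by TR-FRET.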
# Starred values were filed as active, the others as inactive; ? = inconclusive; / = not tested or not shown; [ ] = another dose, or the depositor's remark. Unless noted, the call rests on the fitted dose curve; in most records, active means well fitted curve in the direction sought with a large enough effect; inconclusive means small, poorly fitted or top-dose-only effect, or another doubt; inactive means no such curve, though single readings can be large; an effect the other way counts as inactive or inconclusive. Unless noted, on the % scale 0 is the no-effect control and ±100 the full control effect.
SMILES,ALDH1A1 inh,12-hLO inh,NPSR antag,IMPase inh,HPGD inh,IMPase Li inh
NC(=O)CSc1cn(Cc2ccc(F)cc2)c2ccccc12,-4.3%,/,-16.1%,/,/,-1.1%
O=C(c1ccc([N+](=O)[O-])cc1)N1CCc2ccccc2C1,5.0%,-1.3%,-0.5%,/,28.2µM*,4.9%
COc1ccc(-n2cccc2C=O)cc1,11.2µM*,-2.8%,8.8%,/,-11.4%,3.5%
Cc1ccc(NC(=O)c2ccc([N+](=O)[O-])cc2)cc1S(=O)(=O)N(C)C,?,/,-11.6%,/,/,4.2%
Cc1cc(C)nc(NS(=O)(=O)c2ccc(NC(=O)c3ccc(S(=O)(=O)N4CC(C)OC(C)C4)cc3)cc2)n1 (stereo not drawn),-3.7%,-2.9%,-26.1%[46.1 µM],4.4,-12.6%,7.3%
CCOc1ccc(C(=O)Cc2ccc3oc(C(=O)O)cc3c2)c(O)c1,?,-4.4%,-6.1%[46.1 µM],5.4,7.94µM*,0.8%
Cc1ccccc1S(=O)(=O)/N=C(/c1ccccc1)N1CCOCC1,1.9%,/,4.1%,/,/,-9.7%
Cn1c(SCc2ccccc2)nnc1-c1ccco1,3.9%,/,3.9%,/,/,3.6%
CNC(=S)Nc1cccc([N+](=O)[O-])c1,?,/,12.1%,/,/,8.2%
CSc1ccccc1-c1n[nH]c(=S)o1,22.4µM*,/,3.98µM*,/,/,10µM*
COc1ccc(N2CC(O)=C(c3nc(C)cs3)C2=N)cc1,20µM*,-1.0%,-26.3%[46.1 µM],11.2,-11.7%,-3.1%[38.3 µM]
CC(C)Cn1c(N)c(C(=O)COC(=O)c2ccc([N+](=O)[O-])o2)c(=O)n(C)c1=O,17.8µM*,/,-4.0%,/,/,9.4%
Cc1ccc(S(=O)(=O)N(C)c2ccc(C(=O)N3CCCCC3)cc2)cc1,-7.2%,-4.5%,9.3%[46.1 µM],2.0,0.398µM*,28.8%[38.3 µM]
Clc1ccc(OCc2nc(-c3ccncc3)no2)c(Br)c1,-4.7%,-5.9%,-7.2%,?,17.8µM*,12.2%
CN(C)CCNC(=O)CN1C(=O)COc2ccc(C(C)(C)C)cc21,6.0%,2.4%,1.1%[46.1 µM],3.9,2.5%,5.0%[38.3 µM]
CCC(CC)C(=O)Nc1cccc(C(=O)Nc2ccc3c(c2)OCO3)c1,12.6µM*,-2.5%,-3.4%[46.1 µM],8.1,-12.0%,30.9%[38.3 µM]
Clc1ccc(Cl)c2sc(N3CCCC3)nc12,10µM*,-7.5%,1.0%[46.1 µM],9.1,?,-15.5%[38.3 µM]
CCCCOc1ccc(C(=O)N/C(=C/c2cccc([N+](=O)[O-])c2)C(=O)O)cc1,11.2µM*,/,21.9%,/,/,-0.2%
Cc1nn(CCC(=O)NNC(=S)Nc2ccc(F)cc2)c(C)c1Br,?,-1.8%,-22.8%,/,-11.8%,1.7%
CCCn1c(=S)[nH]c2cc(C(=O)N3CCc4ccccc43)ccc2c1=O,?,-4.4%,-9.1%[46.1 µM],11.2,-10.8%,17.2%[38.3 µM]
CCN(CC)C(=O)CSc1nc(C)cc(-c2cccs2)c1C#N,12.6µM*,0.2%,?,-14.6,-28.1%,-25.9%[38.3 µM]
Cc1ccc(C(=O)CC2(O)C(=O)N(C)c3ccccc32)o1 (stereo not drawn),25.1µM*,5.7%,-15.4%[46.1 µM],-20.4,-27.2%,?
O=C(NNC(=S)Nc1ccc(Cl)cc1Cl)c1ccncc1,3.16µM*,-2.2%,4.8%,-4.4,?,9.3%
Cc1ccccc1-n1nc(C)c2cc(C(=O)NCc3cccnc3)sc21,?,-1.3%,-26.9%[46.1 µM],-1.9,?,14.9%[38.3 µM]
N#Cc1c2c(c(N3CCN(c4ccccn4)CC3)n3c1nc1ccccc13)CCC2,6.8%,?,-0.4%[46.1 µM],-1.9,-10.4%,5.4%[38.3 µM]
